Laboratory results: PubChem BioAssay AID1159580 (chemical genetic matrix, 2015)
Hit rate of the full screen: of about 5,500 compounds, about 2,000 (36%) were called active. About 18% were inconclusive and are not listed. Cut-off read from the data, not from the text of the source: active = normalized growth mostly below about 0.91 (no sharp cut-off); inconclusive = no clear call, values can overlap the other calls; inactive = mostly above about 0.92. The list shows a part of the results.

Assay: chemical genetic growth profiling, strain panel (AID 1159580);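 note: tested at 20 µM; growth read once vehicle control cultures reached saturation at 30 °C; 1 = growth at the plate median or of vehicle wells; lower values mean less growth of the strain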
Conditions: S. cerevisiae deletion strains, growth OD

Measured: normalized growth

N#Cc1c(Cl)c(Cl)c(Cl)c(Cl)c1C#N
active: locus YAR019C, strain CDC15, stronger effect = lower value 0.625 | locus YBL105C, strain PKC1, stronger effect = lower value 0.734 | locus YBR135W, strain CKS1, stronger effect = lower value 0.721 | locus YBR136W, strain MEC1, stronger effect = lower value 0.716 | locus YBR160W, strain CDC28, stronger effect = lower value 0.726 | locus YDL017W, strain CDC7, stronger effect = lower value 0.722 | locus YDL028C, strain MPS1, stronger effect = lower value 0.488 | locus YDL101C, strain DUN1, stronger effect = lower value 0.789 | locus YDL108W, strain KIN28, stronger effect = lower value 0.707 | locus YDL132W, strain cdc53, stronger effect = lower value 0.588 | locus YDL214C, strain PRR2, stronger effect = lower value 0.392 | locus YDR052C, strain DBF4, stronger effect = lower value 0.77 | locus YDR054C, strain cdc34, stronger effect = lower value 0.235 | locus YDR226W, strain ADK1, stronger effect = lower value 0.693 | locus YDR477W, strain SNF1, stronger effect = lower value 0.283 | locus YER123W, strain YCK3, stronger effect = lower value 0.169 | locus YER133W, strain GLC7, stronger effect = lower value 0.227 | locus YFL009W, strain cdc4, stronger effect = lower value 0.685 | locus YFL029C, strain CAK1, stronger effect = lower value 0.639 | locus YFR003C, strain YPI1, stronger effect = lower value 0.634 | locus YFR019W, strain FAB1, stronger effect = lower value 0.315 | locus YFR028C, strain CDC14, stronger effect = lower value 0.66 | locus YGR040W, strain KSS1, stronger effect = lower value 0.352 | locus YGR052W, strain FMP48, stronger effect = lower value 0.382 | locus YGR092W, strain DBF2, stronger effect = lower value 0.135 | locus YHR030C, strain SLT2, stronger effect = lower value 0.23 | locus YHR079C, strain IRE1, stronger effect = lower value 0.17 | locus YHR082C, strain KSP1, stronger effect = lower value 0.412 | locus YHR205W, strain SCH9, stronger effect = lower value 0.071 | locus YIL147C, strain SLN1, stronger effect = lower value 0.555 | locus YJL095W, strain BCK1, stronger effect = lower value 0.284 | locus YJL157C, strain FAR1, stronger effect = lower value 0.318 | locus YJR016C, strain ILV3, stronger effect = lower value 0.587 | locus YJR066W, strain TOR1 (second series), stronger effect = lower value 0.459 | locus YJR066W, strain TOR1, stronger effect = lower value 0.376 | locus YKL048C, strain ELM1, stronger effect = lower value 0.282 | locus YKL067W, strain YNK1, stronger effect = lower value 0.359 | locus YKL101W, strain HSL1, stronger effect = lower value 0.346 | locus YKL193C, strain SDS22, stronger effect = lower value 0.66 | locus YKL203C, strain TOR2, stronger effect = lower value 0.37 | locus YLR113W, strain HOG1, stronger effect = lower value 0.302 | locus YLR133W, strain CKI1, stronger effect = lower value 0.238 | locus YLR403W, strain SFP1, stronger effect = lower value 0.109 | locus YML070W, strain DAK1, stronger effect = lower value 0.291 | locus YMR001C, strain CDC5, stronger effect = lower value 0.673 | locus YMR205C, strain PFK2 (second series), stronger effect = lower value 0.159 | locus YMR277W, strain FCP1, stronger effect = lower value 0.594 | locus YNL006W, strain LST8, stronger effect = lower value 0.574 | locus YNL020C, strain ARK1, stronger effect = lower value 0.191 | locus YNL161W, strain CBK1, stronger effect = lower value 0.704 | locus YNL183C, strain NPR1, stronger effect = lower value 0.241 | locus YNL207W, strain RIO2, stronger effect = lower value 0.666 | locus YNL222W, strain SSU72, stronger effect = lower value 0.653 | locus YNL307C, strain MCK1 (second series), stronger effect = lower value 0.162 | locus YOL078W, strain AVO1, stronger effect = lower value 0.652 | locus YOL136C, strain PFK27, stronger effect = lower value 0.26 | locus YOR061W, strain CKA2, stronger effect = lower value 0.141 | locus YOR119C, strain RIO1, stronger effect = lower value 0.37 | locus YOR231W, strain MKK1, stronger effect = lower value 0.285 | locus YOR329C, strain SCD5, stronger effect = lower value 0.701 | locus YPL031C, strain PHO85, stronger effect = lower value 0.219 | locus YPL153C, strain RAD53, stronger effect = lower value 0.158 | locus YPL204W, strain HRR25, stronger effect = lower value 0.214 | locus YPL209C, strain IPL1, stronger effect = lower value 0.711 | locus YPL256C, strain CLN2, stronger effect = lower value 0.492 | locus YPR025C, strain CCL1, stronger effect = lower value 0.728 | locus YPR106W, strain ISR1, stronger effect = lower value 0.851 | locus YPR111W, strain DBF20, stronger effect = lower value 0.756 | strain NNK1, stronger effect = lower value 0.747 | strain TSCII, stronger effect = lower value 0.661
